Test results: article PMC4336329 (PLoS ONE, 2015)
The whole screen tested about 310,000 compounds, of which about 14,000 (4.5%) showed an effect of 50% or more. Effects have a minus sign here. What follows is part of a selection rich in strong results, with near analogues and random picks from the rest.

target: human ether-à-go-go-related gene (hERG) potassium channel (human, UniProt Q12809); assay: primary screen, population patch clamp on CHO cells stably expressing hERG; higher = less effect of the substance
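Further: peak tail current of the secondary pulse compared with the same well before compound.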

human ether-à-go-go-related gene (hERG) potassium channel, sequence (Q12809 whole entry, looked up): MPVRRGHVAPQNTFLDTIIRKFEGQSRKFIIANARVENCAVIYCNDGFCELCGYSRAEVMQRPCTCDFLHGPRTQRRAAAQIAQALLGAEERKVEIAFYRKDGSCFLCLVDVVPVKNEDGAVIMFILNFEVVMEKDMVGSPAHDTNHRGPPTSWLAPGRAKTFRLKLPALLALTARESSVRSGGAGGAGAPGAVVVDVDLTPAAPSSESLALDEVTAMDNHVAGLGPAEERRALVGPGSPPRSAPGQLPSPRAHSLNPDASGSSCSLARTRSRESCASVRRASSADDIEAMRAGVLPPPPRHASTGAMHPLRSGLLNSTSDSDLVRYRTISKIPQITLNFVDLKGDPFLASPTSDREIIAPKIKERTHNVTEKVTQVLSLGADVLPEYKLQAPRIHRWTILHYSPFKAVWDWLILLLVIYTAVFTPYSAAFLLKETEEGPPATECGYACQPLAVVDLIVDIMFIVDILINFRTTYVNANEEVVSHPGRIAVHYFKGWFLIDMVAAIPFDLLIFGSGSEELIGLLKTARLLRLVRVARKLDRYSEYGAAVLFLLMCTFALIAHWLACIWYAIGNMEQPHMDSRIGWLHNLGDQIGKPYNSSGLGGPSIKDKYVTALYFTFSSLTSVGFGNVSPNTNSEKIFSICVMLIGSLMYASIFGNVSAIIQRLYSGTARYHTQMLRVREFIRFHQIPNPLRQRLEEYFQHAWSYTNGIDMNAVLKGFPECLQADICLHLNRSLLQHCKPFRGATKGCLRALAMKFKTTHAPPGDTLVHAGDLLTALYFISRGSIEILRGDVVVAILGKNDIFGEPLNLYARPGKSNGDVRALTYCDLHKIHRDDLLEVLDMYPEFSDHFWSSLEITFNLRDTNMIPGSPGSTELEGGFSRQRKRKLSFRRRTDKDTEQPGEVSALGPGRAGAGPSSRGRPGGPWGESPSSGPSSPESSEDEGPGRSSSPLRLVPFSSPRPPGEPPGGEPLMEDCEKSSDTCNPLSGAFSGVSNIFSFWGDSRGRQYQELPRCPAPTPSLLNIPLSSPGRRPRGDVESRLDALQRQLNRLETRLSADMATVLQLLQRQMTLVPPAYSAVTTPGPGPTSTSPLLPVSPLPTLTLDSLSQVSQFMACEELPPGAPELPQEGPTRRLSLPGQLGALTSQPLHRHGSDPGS

Row | SMILES | hERG current change (%, negative = inhibition) at 10uM
1 | CCOc1cc(C(=O)N(C)CC(=O)Nc2cccc(F)c2)ccc1OCC(=O)N1CCCCC1 | -14.1%
2 | C=CCn1c(COc2cccc3cccnc23)nnc1SCC(=O)O | 12.7%
3 | CC(C)CN1CCC(C(=O)NCC2CCCO2)CC1.O=C(O)C(=O)O (centres unmarked) | -3.21%
4 | Brc1ccc2c(c1)C(c1cccs1)=NNC(c1cccnc1)=N2 | -14.5%
5 | Cc1ccc2c(c1)CCCN2C(=O)c1ccc2c(c1)OCO2 | -4.53%
6 | Cc1nnc(NC(=O)CSc2ccc3nnc(-c4ccccn4)n3n2)s1 | -9.79%
7 | COc1cc(/C=C/C(=O)OCC(=O)NCc2ccco2)ccc1OC(F)F | 6.87%
8 | Cc1cccc(Oc2coc3cc(OC(=O)c4cncc(Br)c4)ccc3c2=O)c1 | -5.03%
9 | O=[N+]([O-])c1ccc(Nc2nc(NCCO)nc(N3CCCC3)n2)cc1 | -58.3%
10 | CC(=O)c1ccc(/C=C/c2nc3ccccc3n2C)o1 | -5.96%
11 | COc1ccc(Br)c(-c2nnc(CS(=O)(=O)c3ccccc3)o2)c1 | -29.3%
12 | CC(=O)c1ccc(NC(=O)C(=O)c2cn(CC(=O)N3CCCCC3)c3ccccc23)cc1 | 6.65%
13 | Cn1c(SCC(=O)NCc2ccc3c(c2)OCO3)nc2c(c1=O)SCC2 | -21%
14 | O=C(CSc1nc2ccccc2[nH]1)c1ccco1 | -4.74%
15 | COc1ccccc1C(=O)Nc1ccnn1C1CCN(C(=O)C2CCOC2)CC1 (centres unmarked) | -35.9%
16 | O=c1cc(-c2ccccc2Cl)oc2ccc([N+](=O)[O-])c(O)c12 | 9.93%
17 | CCN1CCN(c2cc(C)c3cc(NC(=O)c4ccc(OC)c(OC)c4)ccc3n2)CC1 | -46%
18 | O=C(NCCCc1ccccc1)C1CCC(=O)N(CCc2ccc(Cl)cc2)C1 (centres unmarked) | -79.8%
19 | Cc1cccc(Nc2nc(N)nc(CN3CCN(c4ccccc4F)CC3)n2)c1 | -68.2%
20 | Clc1ccc(-c2csc(=Nc3cccnc3)n2CCCn2ccnc2)cc1Cl | -67.3%
21 | C=CCn1c(O)c(N=Nc2c(C)n(C)n(-c3ccccc3)c2=O)c(=O)[nH]c1=S | -1.57%
22 | CCc1ccc(O)c(CNCCNCc2cc(CC)ccc2O)c1 | -55.2%
23 | O=C(O)CN1C(=O)c2ccc(Oc3ccc([N+](=O)[O-])cc3)cc2C1=O | 23.2%
24 | O=C(Cc1ccc(-n2c(=O)c3ccccc3n(Cc3ccc(F)cc3)c2=O)cc1)NCC1CCCO1 (centres unmarked) | -19.6%
25 | Cc1ccc(C(=O)CN(C(=O)c2ccc(Cl)cc2)N2C(=O)CCC2=O)cc1 | -50.7%
26 | Cc1nc2ccc(NC(=O)Cc3cccc(F)c3)cc2s1 | 2.56%
